Screening results from PubChem BioAssay.
Giardia killer – Small Molecules that selectively kill Giardia lamblia: qHTS | 0.15% of 340,000 active | Giardia lamblia trophozoite viability | activity change, % at 7.66 µM, hits read low; in the data active = activity change below about -80%; inconclusive = between about -30% and that limit;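 note: parasites exposed to compound for two days anaerobically before the ATP read; % is set by controls: 0 for no effect and ±100 for the full control effect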
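Trophozoite viability was measured as ATP-dependent luminescence, read 15-30 min after reagent addition. Before that, parasites at 100 cells/well were exposed to compounds for 48 h, anaerobically, at 37 deg C.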
HT1080-NT tox – qHTS for induction of synthetic lethality in tumor cells producing 2HG: qHTS for the HT-1080-NT fibrosarcoma cell line | AID 686970, 2013 | 1.6% of 360,000 active | HT-1080-NT fibrosarcoma viability, CellTiter-Glo ATP luminescence, 48 h | Potency, µM (top dose mostly 46.1 µM), for inactives: at the highest dose activity, negative = less viability, usual class: cytotoxic;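 note: NT is the 2HG producing partner of a matched IDH1 knockdown line; potency is the fitted concentration of half-maximal effect; 0% = DMSO-treated cells and -100% = media-only wells without cells; nearly all actives have a fitted effect of over 55% in size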
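Luminescent CellTiter-Glo readout after 48 hours of compound exposure at 37 degrees C defined viability of HT-1080-NT cells. Activity was normalized to DMSO wells and cell-free media wells; concentration-response curves were fitted and assigned curve classes.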
HT1080 IDH1KD tx – qHTS for induction of synthetic lethality in tumor cells producing 2HG: qHTS for the HT-1080-IDH1KD cell line. 2% of 360,000 active. AID 686971, 2013. Potency, µM (series often up to 46.1 µM), inactives show top-dose activity, negative = toxicity, hits mostly cytotoxic. HT-1080 IDH1 knockdown viability, ATP luminescence, 48 h;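 note: potency is the fitted concentration of half-maximal effect; 0% = DMSO wells and -100% = cell-free medium wells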
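Using the IDH1-knockdown HT-1080 line run in the same batch and compound series as the NT line, viability after 48 h at 37 °C was determined by CellTiter-Glo luminescence and expressed as % activity.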
HepG2 tox – qHTS for Inhibitors of TGF-b: Cytotox Counterscreen; Potency, µM (doses to about 46.1 µM), for the others: at the highest dose activity change, negative = cytotoxicity, hits mostly cytotoxic; 0.76% of 410,000 active; HepG2 CAGA-GFP viability, ATP luminescence, 18 h; note: potency is the fitted concentration of half-maximal effect
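HepG2 CAGA-GFP cells (1000/well, DMEM with 1% FBS) received compound, then TGF-beta at 500 pg/mL final, and were incubated 18 hours at 37 degrees C. Viability was read by CellTiter-Glo luminescence. Media-only wells were set as complete cell-killing and DMSO as no toxicity.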
IL-1B inflam inh – qHTS for Inhibitors of Inflammasome Signaling: IL-1-beta AlphaLISA Primary Screen | THP-1 LPS/ATP IL-1B secretion, AlphaLISA, 16 h; hits give low values | activity change, % at 57.5 µM | 4.7% of 360,000 active | AID 743279, 2014; in the data active = activity change below about -50%; inconclusive = mostly about -30% to -49%; note: % is set by controls: 0 for no effect and ±100 for the full control effect
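THP-1 cells pretreated 1 hr with compounds (up to 57.5 uM final), then stimulated with LPS (250 ng/mL final) plus ATP (1.25 mM final); secreted IL-1B measured by AlphaLISA after 16 hr, decreased signal indicating inhibition.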
TGFb inhibitor – qHTS for Inhibitors of TGF-b; AID 588855, 2011; HepG2 CAGA-GFP TGF-b/SMAD3 reporter, GFP fluorescence, 18 h; TGF-beta stimulated, 500 pg/mL final; Potency, µM (top dose mostly 46.1 µM), for the others: at the highest dose activity, negative = inhibition, actives largely listed as inhibitors; 1.2% of 410,000 active; note: potency is the fitted concentration of half-maximal effect; % is set by controls: 0 for no effect and ±100 for the full control effect; nearly all actives have a fitted effect of over 65% in size
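Per well, imaged GFP fluorescence of HEPG2 CAGA-GFP cells gives the signal; cells get compound, then TGF-beta (500 pg/mL final), 18 h at 37 degrees C; %Activity versus -TGF-beta and +DMSO controls.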
* = called active by the depositor; ? = inconclusive; . = no result given. An excerpt weighted towards active compounds, which were near 6.5% of everything screened. Unless noted, calls come from the whole dose curve; as a rule, active = well fitted curve in the direction sought with a large enough effect; inconclusive = small, poorly fitted or top-dose-only effect, or another doubt; inactive = no such curve, though single readings can be large; an effect the other way counts as inactive or inconclusive.

SMILES	Giardia killer	HT1080-NT tox	HT1080 IDH1KD tx	HepG2 tox	IL-1B inflam inh	TGFb inhibitor
CC(C)CC(C(=O)O)N(Cc1ccccc1)Cc1ccccc1 (configuration not stated)	6	-3%	12%	-3%	22	5%
O=C(/C=C/c1cccc(Br)c1)c1ccc2c(c1)OCO2	-3	?	?	-87%	-104*	?
CCc1nc2ccc(C(=O)N3CCN(C(=O)c4ccco4)CC3)cn2c1N(C=O)Cc1ccc(OC)cc1	.	?	3%	-6%	10	1%
CC(C)NC(=O)CCCc1cn(C)c2ccccc12	-13	5%	13%	0%	-2	3%
Cc1ccc2[nH]c(=O)c(CN(CCCN(C)C)C(=S)NCCc3ccccc3)cc2c1	-6	18µM*	18µM*	-74%	-67*	?
O=C1NC2c3c(Cl)sc(Cl)c3C(=O)C2O1 (configuration not stated)	30	?	?	-34%	-103*	0%
COc1ccc(CCNC(=S)N2CCC(C(=O)c3ccc(F)cc3)CC2)cc1OC	?	-17%	?	-36%	-13	11µM*
COc1ccc(C(=O)Nc2ccccc2)cc1NC(=O)c1ccc([N+](=O)[O-])cc1	-2	0%	-13%	-20%	-63*	?
Cc1cccc(C(=O)OCC(=O)Nc2nnc(-c3ccccc3)o2)c1O	-13	1%	-3%	-31%	10	-9%
Cc1ccc(CN2CCC(CNC(=O)c3cc4ccc5cccnc5c4[nH]3)CC2)cc1	.	.	.	13µM*	.	?
CCCCn1c(=O)[nH]c(=O)c2c1nc(Cn1ncc(Cl)c(Cl)c1=O)n2CCC	8	8.2µM*	12µM*	11µM*	-104*	6.3µM*
CCSc1ncc(Cl)c(C(=O)N2CCN(c3ccc(OC)cc3)CC2)n1	.	.	.	-26%	.	-23%
O=C(Nc1cccc(Cl)c1)c1cccc(Oc2ccc([N+](=O)[O-])cc2Cl)c1	-11	?	?	-29%	-59*	16µM*
O=C(N/N=C/c1cc(Cl)ccc1O)c1ccncc1	2	6.5µM*	4.1µM*	13µM*	217	?
CCN1/C(=C/C=C/C=C/C=C/c2sc3ccccc3[n+]2CC)Sc2ccccc21	31	-17%	-16%	-16%	?	?
NC(CCc1ccccc1)c1csc(NC(=O)Nc2cccc(C(F)(F)F)c2)n1 (configuration not stated)	.	16µM*	21µM*	11µM*	-57*	?
c1ccc(C[n+]2cccc3c4ccccc4ccc32)cc1	-18	?	?	-35%	-60*	?
Cc1c(C(=O)NCCSCc2cccc(C(F)(F)F)c2)cnn1-c1ccc(Cl)cc1	28	-15%	?	-15%	-57*	?
O=C(CC1C(=O)N(c2ccc(Cl)cc2)C(=S)N1CCc1ccncc1)Nc1ccc(F)cc1 (configuration not stated)	-15	?	?	11µM*	-63*	?
COc1ccc(NC(=O)CSCC(=O)Nc2cccc(S(=O)(=O)N3CCCCCC3)c2)cc1	20	-2%	-11%	-15%	-4	18%
COc1cc2cc(CN(CCc3cccc(C)c3)C(=S)NCCCN3CCOCC3)c(=O)[nH]c2cc1OC	-5	-1%	?	-34%	-62*	-20%
CCOc1ccc(/C=C/C(=O)c2cc(Br)ccc(=O)c2O)cc1	0	?	23µM*	-55%	?	7.9µM*
Cc1cc(C)c[n+](C2=C([O-])c3ccccc3C(=O)/C2=N\S(=O)(=O)c2cccs2)c1	-13	7%	1%	-1%	0	?
CC(C)N1CCc2c(sc(NC(=O)CCc3ccccc3)c2C(N)=O)C1	-20	-3%	-3%	-20%	?	-12%
CN(C)c1ccc(-c2sc(Nc3ccccc3)n[n+]2-c2ccc(F)cc2)cc1	-13	-2%	-4%	-20%	44	-5%
SMILES	Giardia killer	HT1080-NT tox	HT1080 IDH1KD tx	HepG2 tox	IL-1B inflam inh	TGFb inhibitor
CCSc1nnnn1-c1ccccc1	-19	14%	15%	-4%	1	18%
O=C(CC1Oc2ccccc2NC1=O)NCc1ccccc1 (configuration not stated)	-1	4%	5%	1%	5	-4%
Cc1nn(C(C)C(=O)NCc2ccco2)c(C)c1[N+](=O)[O-] (configuration not stated)	-14	25%	16%	28%	0	0%
O=C(COC(=O)Cn1cnc2ccccc2c1=O)NNC(=O)c1ccc(Br)cc1	0	2%	5%	1%	0	?
COCC(C)OC(=O)C(C#N)c1nc2ccccc2nc1N1CCN(Cc2ccccc2)CC1 (configuration not stated)	35	8%	14%	0%	-56*	-8%
Cc1ccc(NC(=O)C[n+]2cc(-c3ccc(C)cc3)n3c2CCC3)cc1	?	-8%	-1%	-23%	.	-1%
O=C(NC1CCN(Cc2ccccc2)CC1)c1cccc(S(=O)(=O)Nc2ccc(SC(F)F)cc2)c1	-14	?	-19%	-84%	-21	11µM*
Cc1ccc2occ(C(c3nnnn3C3CCCC3)N3CCN(C(=O)c4ccco4)CC3)c(=O)c2c1 (configuration not stated)	4	-26%	?	-6%	-64*	6%
CCCN1CCN(C(=O)Cn2cnc3sc(C)c(S(=O)(=O)N4CCC(C)CC4)c3c2=O)CC1	37	5%	3%	-17%	-11	7%
CC(C)[C@H](NC(=O)C1CCN(C(=O)[C@H](Cc2ccccc2)NC(=O)OC(C)(C)C)CC1)C(=O)O	-3	26%	27%	-4%	23	18%
Cc1ccc(-n2cc(CN(C)Cc3nccn3C)c(-c3ccc(F)cc3)n2)cc1	9	?	?	-71%	-139*	?
Cc1oc(-c2ccccc2)cc1C(=O)Nc1cccc(C(=O)O)c1	-8	3%	3%	-18%	25	4%
Cc1ccc(/C=N/NC(=O)c2cc(-c3ccncc3)nc3ccccc23)o1	-16	?	1.8µM*	3%	59	?
CCCCOc1ccc(C(=O)N/N=C/c2ccc(OCCN3CCCCC3)c(OC)c2)cc1	16	-25%	-25%	-36%	-80*	29%
Cc1nc2c(-c3ccccc3)c(C)[nH]n2c(=O)c1Cc1ccccc1	22	-27%	?	-36%	84	?
Cc1cc(C)c2c(=O)cc(C(=O)Nc3ccccc3C(F)(F)F)oc2c1	.	.	.	0%	.	-4%
